The whole screen tested about 290,000 compounds, of which about 370 (0.13%) were called active. This is one part of a sample in which actives are shown more often than they occur. Entries with a potency or affinity are not part of this list. Unmarked numbers belong to inactive results.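 How the source made its calls: active means spots per cell inhibited over 60%, with over 100 cells counted and total cytoplasm intensity under 500,000; inconclusive means wells with under 100 cells, flagged as likely toxic; inactive means the rest.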

This test deals with G-protein coupled receptor 55 (Homo sapiens) (UniProt Q9Y2T6). Kind of test: inhibition of LPI-stimulated GPR55 beta-arrestin translocation – imaging, U2OS, beta-arrestin-GFP, LPI agonist, primary screen (AID 2013).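 Further: U2OS cells stably carrying GPR55 and arrestin-GFP stimulated by 5 µM LPI near EC80; imaged beta-arrestin-GFP aggregate spots per cell after agonist stimulation; plate controls were LPI-stimulated DMSO wells for no effect and DMSO wells without LPI for full effect.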 As to conditions: LPI antagonism, at 10 µM, hits give high values.
G-protein coupled receptor 55 (Homo sapiens), sequence (Q9Y2T6 whole entry, looked up): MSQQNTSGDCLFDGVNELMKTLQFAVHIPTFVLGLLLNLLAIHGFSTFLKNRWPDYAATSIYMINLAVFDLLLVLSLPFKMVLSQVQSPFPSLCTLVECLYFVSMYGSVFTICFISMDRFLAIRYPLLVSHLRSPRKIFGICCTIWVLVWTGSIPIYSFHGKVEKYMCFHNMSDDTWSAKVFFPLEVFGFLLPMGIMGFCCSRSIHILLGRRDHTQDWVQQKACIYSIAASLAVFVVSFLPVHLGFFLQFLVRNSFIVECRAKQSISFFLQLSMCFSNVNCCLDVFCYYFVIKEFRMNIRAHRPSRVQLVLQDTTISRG
By inhibition is commonly meant the drop in the measured response relative to a control, in per cent. For `COc1ccc(S(=O)(=O)N(CC(=O)N2CCCCCC2)c2ccccc2OC)cc1`, the inhibition is 9.8%.
`COc1cccc(/C=N/NC(=O)c2cc(C34CC5CC(CC(C5)C3)C4)[nH]n2)c1`: the inhibition was 14.9%.
As to `COC(=O)COc1ccc(S(=O)(=O)NCc2ccco2)cc1`, the inhibition is 10.1%.
For `CCOC(=O)c1cn(CC2CC2)c2cc(F)c(F)cc2c1=O`, the inhibition was -1.8%.
Under `CSCCNC(=O)c1ccc2nc(C3CCCCC3)oc2c1` stands 4.5%.
Under `COc1ccc(NC(C)=O)cc1NC(=O)CN1CCN(C2c3ccccc3-c3ccccc32)CC1` stands 100% (active).
Under `COc1ccc(C2c3c(-c4ccccc4O)n[nH]c3C(=O)N2Cc2ccco2)cc1OC` (configuration not stated) stands -6.4%; under `Oc1ccccc1C1=NN(c2ccccc2)C(c2ccc(F)cc2)C1` (configuration not stated), -10.6%.
With `CCc1ccccc1N(C)C(=O)CCc1nc(-c2ccc(C)cc2)no1`, the inhibition is -8.4%.
The figure for `COc1ccc(/C=C2\SC(=O)N(CC(=O)NC3C=CS(=O)(=O)C3)C2=O)cc1` (configuration not stated) is 14.8%.
Consider `CCNC(=S)N(Cc1c(C)noc1C)c1ccccc1`, for which the inhibition is -9.5%.
Take `CN(CC(=O)Nc1cccc(F)c1)C(=O)c1cc(S(=O)(=O)N(C)C)ccc1N1CCCC1`: the inhibition was 13.5%.
Consider `Cc1nc(-c2ccc([N+](=O)[O-])cc2)sc1C(=O)O`, for which the inhibition is 6.9%.
On to `CCNc1nc2nc3ccc(C)cn3c(=O)c2cc1C(=O)NCC1CCCO1` (configuration not stated), for which the inhibition was 7.3%.
Take `CN(C(=O)c1ccccc1OCc1ccc(Cl)cc1)c1ccccc1`: the inhibition was 4.2%.
In the case of `CCCN1C=CC(=CC=C(C#N)C#N)C=C1`, the inhibition was 52.4%.
For `Cc1nn(-c2ccccc2)c2[nH]c(=O)c(CNCc3ccc4c(c3)OCO4)cc12`, the inhibition was -26.6%.
For `Clc1ccccc1C(c1ccccc1)(c1ccccc1)n1ccnc1`, the inhibition was 98.7% (active).
Take `O=C(NNC(=S)NCc1ccccc1)c1ccc(Br)o1`: the inhibition was 13.5%.
As for `CCN(CC)S(=O)(=O)c1ccc(N2CCOCC2)c(NC(=O)COc2ccccc2C#N)c1`, the inhibition is -13.6%.
Turning to `COc1ccc(-c2nc(-c3cccc(C)c3)nc(Cl)c2C#N)cc1`, the inhibition was 5.9%.
`CN(NC(=O)CN1C(=O)c2ccccc2C1=O)C1=NS(=O)(=O)c2ccccc21`: the inhibition is -1.6%.
The figure for `CCOC(=O)C(C(=O)OCC)c1cc(Br)c2noc3c2c1C(=O)c1ccccc1-3` is -10.2%; for `CCN(c1cccc(C)c1)S(=O)(=O)c1ccc2c(c1)oc(=O)n2C` it is 1.9%; for `CC(=O)Nc1nc(-c2ccc(Cl)cc2)ns1` it is 9.6%.
Turning to `Cc1ccc(CSCCNC(=O)c2ccc(N(C)S(=O)(=O)c3ccccc3)cc2)cc1`, the inhibition is 4.4%.
Regarding `CCN(CC1COc2ccccc2O1)C(=S)Nc1ccc(F)cc1` (configuration not stated), the inhibition was 8.3%.
For `O=[N+]([O-])c1ncn(C23CC4CC(CC(C4)C2)C3)n1`, the inhibition was -8.9%.
`CN(C)c1cc(Nc2cccc(O)c2)c([N+](=O)[O-])c2nonc12`: the inhibition was -9.3%.
As for `Cc1cc(C)n(CC(=O)O)c(=O)c1[N+](=O)[O-]`, the inhibition is 1.7%.
The figure for `Cc1csc(NC(=O)CCC(=O)N(CC(=O)NC2CCCCC2)c2ccccc2)n1` is 7.7%.
For `O=C1NC(=O)/C(=C\c2cn(CC(=O)N3CCOCC3)c3ccccc23)S1`, the inhibition was -3.8%.
As for `CCOc1ccccc1CNC(=O)CCCn1ncn2c(cc3occc32)c1=O`, the inhibition was -7.1%.
With `C#CCN1C(=O)S/C(=C\c2ccc(-c3ccc(Cl)c(C(=O)O)c3)o2)C1=O`, the inhibition was -15.9%.
Turning to `COc1cc(/C=N/OCC(=O)NC2CCCCC2C)ccc1OCc1ccc(Cl)cc1` (configuration not stated), the inhibition is -3.5%.
In the case of `COc1ccc(C2c3c(ncn(Cc4ccco4)c3=N)Oc3ccc4ccccc4c32)cc1` (configuration not stated), the inhibition is 27.8%.
`CC1=C(C(=O)OCc2ccccc2)C(c2ccc3ccccc3c2)NC(=O)N1CCCC(=O)O` (configuration not stated): the inhibition was 1.7%.
As to `Cc1cc(C(F)(F)F)n(-c2nc(C(=O)N/N=C/c3ccc(F)cc3)cs2)n1`, the inhibition is -8.1%.
The figure for `COc1cccc(NC(=O)C23CCC(C)(C(=O)O2)C3(C)C)c1` (configuration not stated) is -7.9%; for `O=C(CCCn1c(=S)[nH]c2ccc(Br)cc2c1=O)N1CCN(c2ccccn2)CC1` it is 60.6% (active).
As to `COc1cc(S(=O)(=O)NC2CCCC2)c(OC)cc1Cl`, the inhibition is -2.6%.
Under `O=[N+]([O-])c1c(Nc2ccc(O)cc2)cc(Cl)c2nonc12` stands 90.4% (active).
With `COc1ccccc1NS(=O)(=O)c1cc(NC(=O)CC(C)(C)C)ccc1N1CCOCC1`, the inhibition is 6.1%.
The figure for `O=C(Nc1ccc(F)cc1F)c1cc(-c2ccco2)nc2ccccc12` is 7.3%.
On to `O=C(NCc1ccc2c(c1)OCO2)Nc1ccc(Cl)cc1`, for which the inhibition was -2.2%.
Consider `COc1ccc(-c2n[nH]c(C)c2-c2ccc(Cl)cc2)c(O)c1`, for which the inhibition is 12.3%.
For `CC(C)(C)C1=CC=C(C(C)(C)C)C(=O)C1=O`, the inhibition is -11.4%.
For `COc1ccc(CN2CCN(CC(O)Cn3c4ccccc4c4ccccc43)CC2)cc1` (configuration not stated), the inhibition is 50.2%.
On to `O=S(=O)(c1ccc(F)cc1)N1CCCc2ccccc21`, for which the inhibition was 93.9% (active).
For `COCCn1nnnc1CN1C2CCCC1CC(NC(C)=O)C2` (configuration not stated), the inhibition is 0.2%.
The figure for `Cc1ccc(N/N=C(\C#N)C(=N)N2CCOCC2)cc1` is 86.4% (active).
As to `CCCCOC(=O)CSC(=S)N(C)Cc1cccs1`, the inhibition is -12.9%.
As for `CCN1C(=NCCc2cccnc2)N[C@@H](c2ccccc2)C(C(=O)OC)=C1C`, the inhibition was -18.1%.
Under `Clc1nc(CN2CCOCC2)nc2sc3c(c12)CCC3` stands 19%; under `COC(=O)c1cc2n3ccccc3c(C)c(-c3ccccc3)c-2c1C(=O)OC`, 6.5%.
For the molecule `CCCC(=O)NC(c1ccccc1Cl)c1ccc2cccnc2c1O` (configuration not stated), the inhibition was 11.4%.
As to `CC(C)N(C(=O)CSc1nc2ccccc2n1Cc1ccccc1)C(C)C`, the inhibition is 2%.
For `CC1=CC(c2ccc(Cl)cc2)n2nc(NC(=O)c3ccccc3)nc2N1` (configuration not stated), the inhibition is 5.1%.
With `C=CCNC(=O)C1CCC(=O)N1S(=O)(=O)c1ccc(C)cc1` (configuration not stated), the inhibition is 9.3%.
For the molecule `COC(=O)C1=CC(C(=O)c2cccs2)=NN(c2ccc(OC)cc2)C1C(=O)OC` (configuration not stated), the inhibition is 7.5%.
On to `COc1cc(NS(=O)(=O)c2ccc(Nc3nc(-c4cccc([N+](=O)[O-])c4)cs3)cc2)nc(OC)n1`, for which the inhibition was 0.2%.
The figure for `CCOC(=O)C(C)(C)N(Cc1ccccc1C)S(=O)(=O)c1ccc(Cl)c([N+](=O)[O-])c1` is 44%.

Source of the values: PubChem BioAssay AID2013 (Sanford-Burnham Center for Chemical Genomics, 2009).
